# Source: ChEMBL document CHEMBL1201862, “PubChem BioAssay data set” (2004)
# In all, about 400,000 compounds went through this assay and about 2,100 (0.53%) were called active. Not shown: some 14% with an inconclusive outcome. The rule behind the calls is not given here. The sample as a whole holds a higher share of actives than the screen did.
# Molecular target: Ataxin-2 (Homo sapiens) (UniProt Q99700)
# Assay: qHTS for Inhibitors of ATXN expression.
# Assay type: functional
# Ataxin-2 (Homo sapiens), sequence (Q99700 whole entry): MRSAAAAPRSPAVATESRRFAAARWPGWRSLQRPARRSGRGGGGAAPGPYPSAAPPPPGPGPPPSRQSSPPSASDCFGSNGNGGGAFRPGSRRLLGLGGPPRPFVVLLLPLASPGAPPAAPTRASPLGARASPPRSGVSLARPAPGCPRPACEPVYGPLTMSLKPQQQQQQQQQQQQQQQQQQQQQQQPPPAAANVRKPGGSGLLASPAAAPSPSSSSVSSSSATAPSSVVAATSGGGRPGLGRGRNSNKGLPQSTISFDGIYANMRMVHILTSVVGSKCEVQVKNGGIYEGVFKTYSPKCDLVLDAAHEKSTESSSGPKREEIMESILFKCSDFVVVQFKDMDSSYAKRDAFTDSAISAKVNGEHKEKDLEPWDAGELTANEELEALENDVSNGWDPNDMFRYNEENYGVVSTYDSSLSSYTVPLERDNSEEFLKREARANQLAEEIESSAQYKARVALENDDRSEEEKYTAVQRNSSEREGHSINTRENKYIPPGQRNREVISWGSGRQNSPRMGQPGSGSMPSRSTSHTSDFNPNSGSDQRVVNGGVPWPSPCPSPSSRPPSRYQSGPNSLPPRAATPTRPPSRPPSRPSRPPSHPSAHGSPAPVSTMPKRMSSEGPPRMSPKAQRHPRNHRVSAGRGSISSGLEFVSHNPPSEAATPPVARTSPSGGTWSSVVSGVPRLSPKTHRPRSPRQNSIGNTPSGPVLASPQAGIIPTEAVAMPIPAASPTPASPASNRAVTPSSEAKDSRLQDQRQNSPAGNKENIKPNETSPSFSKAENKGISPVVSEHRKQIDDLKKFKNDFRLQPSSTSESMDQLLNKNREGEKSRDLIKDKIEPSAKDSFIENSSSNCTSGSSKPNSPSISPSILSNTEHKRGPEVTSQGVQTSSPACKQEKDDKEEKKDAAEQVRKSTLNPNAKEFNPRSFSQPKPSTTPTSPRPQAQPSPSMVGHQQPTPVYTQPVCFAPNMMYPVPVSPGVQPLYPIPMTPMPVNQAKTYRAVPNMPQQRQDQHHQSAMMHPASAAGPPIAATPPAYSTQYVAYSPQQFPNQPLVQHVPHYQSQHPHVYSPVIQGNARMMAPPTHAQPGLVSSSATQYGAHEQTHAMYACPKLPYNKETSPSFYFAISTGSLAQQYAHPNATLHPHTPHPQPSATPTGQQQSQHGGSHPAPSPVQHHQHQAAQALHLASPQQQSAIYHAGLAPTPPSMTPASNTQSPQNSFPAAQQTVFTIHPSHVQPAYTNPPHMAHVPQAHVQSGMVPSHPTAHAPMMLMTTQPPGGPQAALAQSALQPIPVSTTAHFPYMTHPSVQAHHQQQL
row,Structure (SMILES),Potency
1,O=[N+]([O-])c1ccc2c(c1)c1ccccc1n2CCO,inactive
2,Cc1ccc(-n2cc(CNCCCn3cccn3)c(-c3cccc(C)c3)n2)cc1,20 µM (active)
3,O=C(O)CCCCCNS(=O)(=O)c1ccc2c3c(cccc13)C(=O)N2,inactive
4,CCOc1ccc2nc(N3CCOCC3)nc(C)c2c1,inactive
5,O=c1c2ccccc2nc(/C=C/c2ccc(O)cc2)n1CCc1ccccc1,inactive
6,CN(C)c1ccc(/C=C/C(=O)c2ccc3c(c2)OCO3)cc1,inactive
7,O=C1OC(c2ccc3ccccc3c2O)(c2ccc3ccccc3c2O)c2ccccc21,17.8 µM (active)
8,O=C(NCCCN1CCN(c2ccc(F)cc2)CC1)c1ccc2nc(Cc3ccccc3)oc2c1,20 µM (active)
9,O=C(NCc1nc2ccccc2[nH]1)C1=C[C@@H](c2ccc(Br)cc2)C[C@@H](OCCCCO)O1,31.6 µM (active)
10,COC(=O)c1ccc2[nH]c3cccc(/C(=C/c4ccccc4)c4ccccc4)c3c2c1,39.8 µM (active)
11,COc1ccc(-n2c3nc4ccccc4nc3c3c(=N)oc(C)nc32)cc1,inactive
12,COc1ccc(S(=O)(=O)NCc2ccco2)cc1C(=O)N1CCOCC1,inactive
13,N=c1n(CCN2CCCC2)c2ccccc2n1CC(O)c1ccc(Cl)c(Cl)c1 (stereo not drawn),31.6 µM (active)
14,O=C(COC(=O)c1cnc(Cl)c(Cl)c1)c1ccc(F)cc1,inactive
15,CCOC(=O)C(CC(=O)O)NCc1ccco1 (stereo not drawn),inactive
16,COc1ccc(OC)c(N/C=C/C(=O)c2ccc(OC)c(OC)c2)c1,inactive
17,COCCNC(=O)c1c(N)n(/N=C/c2cccs2)c2nc3ccccc3nc12,inactive
18,CC(C)CC(COCc1cccc(C(F)(F)F)c1)N1CCN(C(=O)c2cccc(C(F)(F)F)c2)CCC1=O (stereo not drawn),31.6 µM (active)
19,COc1ccc(-c2nc3ccc(C)cn3c2CC(C)(C)C)cc1OC,12.6 µM (active)
20,O=C(c1cc(Br)ccc1O)N1CCN(S(=O)(=O)Cc2ccccc2)CC1,inactive
21,O=C(CN(C(=O)CNC(=O)c1cccs1)c1ccccc1)NC1CCCCC1,inactive
22,Cc1ccccc1CS(=O)(=O)c1ncc(Cl)c(C(=O)Nc2ccc(F)cc2)n1,10 µM (active)
23,Cc1cccc(N2C(=O)CC(NNc3nc4ccccc4s3)C2=O)c1 (stereo not drawn),inactive
24,COc1ccc(C2=CC(c3ccc(F)cc3)n3nnnc3N2)cc1 (stereo not drawn),inactive
25,COC(=O)c1c(NC(=O)c2ccc(S(=O)(=O)N3CCCC(C)C3)cc2)sc2c1CCN(C(C)C)C2 (stereo not drawn),inactive
26,Cc1ccccc1N1CC(c2nc3ccccc3n2CCC2CCCCC2)CC1=O (stereo not drawn),35.5 µM (active)
27,CCCc1nn(-c2ccc([N+](=O)[O-])cc2)c(O)c1/C=N/CCCn1ccnc1,inactive

row,Structure (SMILES),Potency
1,Cc1ccc(C(C)C)c(OCC(=O)Nc2ccc3c(c2)nc(CCN2CCCCC2)n3C)c1,39.8 µM (active)
2,O=C(COc1ccccc1F)NCc1ccc(-n2cccc2)cc1,inactive
3,CCN=C(S)NCc1ccc2[nH]c(C)cc2c1,inactive
4,O=C(CSc1c2c(nc3ccc(Cl)cc13)CCCC2)NCCCN1CCOCC1,35.5 µM (active)
5,COc1ccc(CN2C(=O)/C(=C\NNC(=O)c3cccnc3)c3ccccc3C2=O)cc1,inactive
6,OCCN(Cc1ccccc1)C(S)=Nc1ccc(F)cc1,inactive
7,Cc1ccc(C(=O)c2c(C)oc3c2C(=O)C(=O)c2ccccc2-3)cc1,39.8 µM (active)
8,CCOc1ccc(C2C=C(c3cccc(OC)c3)Nc3nnnn32)cc1 (stereo not drawn),inactive
9,Cc1nc(N/N=C/c2ccc(Br)cc2)cc(N2CCOCC2)n1,inactive
10,C=CCN1C(=O)c2cccc3c(N4CCCCC4)ccc(c23)C1=O,inactive
11,NSc1nc(N)c2nc(-c3ccccc3)c(-c3ccccc3)nc2n1,inactive
12,COC(=O)c1sc2ccccc2c1NC(=O)c1ccc(S(=O)(=O)N2CCCC(C)C2)cc1 (stereo not drawn),inactive
13,O=C(CC1C(=O)NC2CCCCC2N1C(=O)c1ccc([N+](=O)[O-])cc1)Nc1ccccc1 (stereo not drawn),inactive
14,CCOc1cc(/C=N\NC(=O)Cc2ccccc2)ccc1OCC(=O)Nc1ccc(C)c(C)c1,31.6 µM (active)
15,COc1ccc(-c2nn(-c3ccccc3)cc2/C=C(\CC(=O)O)c2nc3ccccc3s2)cc1OC,inactive
16,Cc1ccc(CNc2nc(NCC3CC3)nc3ccsc23)c(C)c1,39.8 µM (active)
17,CSCCC(NC(=O)COc1ccccc1)C(=O)N1CCCCCC1 (stereo not drawn),inactive
18,CN(C)CCCNc1cc(C(C)(C)C)nc2c(-c3ccc(Cl)cc3)cnn12,39.8 µM (active)
19,COc1ccc(-c2nc(CN3CCN(Cc4cccc(Cl)c4)CC3)c(C)o2)cc1,inactive
20,COc1cc2oc(=O)cc(-c3ccc(-c4ccc(N(C)C)cc4)cc3)c2c(OC)c1OC,inactive
21,Cc1cccc(OC(=O)c2ccc3c(=O)n4c(nc3c2)CCC4)c1,inactive
22,COc1ccc(NC2=C(C(C)=O)C(c3ccc(OC)cc3)C(C(C)=O)C(C)(O)C2)cc1 (stereo not drawn),inactive
23,COc1ccc(-c2ccc(CN3C(C)C(=O)N(Cc4cn(CCC5OCCO5)nn4)CCS3(=O)=O)cc2)cc1 (stereo not drawn),35.5 µM (active)
24,COc1ccc(C2CC(c3ccccc3F)=NN2c2ccc(S(N)(=O)=O)cc2)cc1 (stereo not drawn),inactive
25,CCc1csc(CCNC(=O)C2CCC(=O)N(Cc3ccccc3F)C2)n1 (stereo not drawn),inactive
26,CCCO/C(O)=C1\C(C)=NC2=C(C(=O)CC(C)(C)C2)C1c1cccnc1 (stereo not drawn),inactive
